Activity calls are given as the source filed them.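 The calls were made as follows, unless noted: active = compound that reduces growth-factor-driven endothelial tube area in a mixed cell culture, no cutoff stated; inactive = the rest.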
Columns and labels:
[1] = Wnt pathway potentiators raising nuclear beta-catenin – imaging, WNT3A-conditioned medium, mouse C2C12, NPC library, primary screen (AID 1117326; in the data active = nuclear beta-catenin stimulation mostly above about 4.2%, no sharp cut-off; inactive = mostly below about 10%; also: reference of the scale not given here); settings: stronger effect = higher value
[2] = stimulators of insulin release from INS-1E, primary screen, cell-based, 5 mM glucose, NPC library (AID 1117329;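 active = compound raises insulin release from rat beta cells at 5 mM glucose, no numeric limit stated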; also: reference of the scale not given here); settings: rat INS-1E insulin secretion, at 10 µM, stronger effect = higher value
[3] = growth inhibition of GSK3B-pretreated HCT116 cells – cell-based, CellTiter-Glo, 0.2 to 20 µM (AID 1117336;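 active = compounds lowering colon cancer cell viability after pretreatment blocking the GSK3B kinase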); settings: HCT116 viability after GSK3B inhibitor, at 20 µM, stronger effect = higher value
[4] = inhibition of endothelial tube formation, primary screen, imaging, VEGF stimulated, CD31 staining, tube area, NPC library (AID 1117340); settings: VEGF-stimulated ADSC/ECFC co-culture, at 10 µM, stronger effect = higher value
[5] = GLP1 release stimulators, primary, NCI-H716, NPC library (AID 1117341;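 active = compound raises GLP1 secretion from the human gut endocrine cells, with no numeric limit stated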; also: reference of the scale not given here); settings: NCI-H716 cells, at 10 µM, stronger effect = higher value
[6] = HCT116 colon cancer cell growth inhibition, primary screen, CellTiter-Glo luminescence, NPC library (AID 1117342;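 active = compounds that lower survival of HCT116 colon cancer cells in the luminescence readout, no numeric limit stated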); settings: at 20 µM (top of the series)
[7] = reduced SW480 viability measured with CellTiter-Glo, NPC library, primary (AID 1117343;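 active = compounds that lower viability of the colon cancer cells in the luminescence readout, with no numeric limit stated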); settings: CellTiter-Glo luminescence; at 20 µM (top of the series)
[8] = NPC library primary testing for decreased DLD-1 cell viability via CellTiter-Glo (AID 1117346;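 active = compounds that lower survival of DLD-1 colon cancer cells in the luminescence readout, no cutoff given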); settings: DLD-1 viability, CellTiter-Glo luminescence; at 20 µM (top of the series)

SMILES | nuclear beta-catenin stimulation ([1]; at 10 µM) | nuclear beta-catenin stimulation ([1]; stimulation, at 2 µM) [%] | insulin secretion stimulation [2] | viability decrease [3] | tube area decrease [4] | GLP1 secretion stimulation [5] | inhibition of viability [6] | viability decrease (inhibition) [7] | viability decrease (inhibition) [8]
O=C(O)c1ccccc1NCCc1ccccc1 | 1.2% (inactive) | 2.5 | 0.15% (inactive) | 42.9% (inactive) | 22.2% (inactive) | 1.4% (inactive) | 26.7% (inactive) | 50.6% (active) | -1.8% (inactive)
COc1cc2c(cc1OC)C(=O)CC2 | 0.3% (inactive) | 2 | 0.2% (inactive) | -1.6% (inactive) | 3.8% (inactive) | 3.1% (inactive) | -8.1% (inactive) | 4.2% (inactive) | 14.9% (inactive)
Nc1ccc(O)cc1 | 18.2% (inactive) | 2 | 1% (inactive) | 99.1% (active) | 60.9% (active) | -3.8% (inactive) | 99.3% (active) | 102% (active) | 62.6% (active)
C[N+]1(CC2COC(c3ccccc3)(c3ccccc3)O2)CCCCC1 (configuration not stated) | 1.5% (inactive) | -0.6 | 6.4% (inactive) | 7.4% (inactive) | -12.8% (inactive) | 0.7% (inactive) | 23.2% (inactive) | 10.8% (inactive) | 0.5% (inactive)
N[C@H](C(=O)O)c1ccc(O)cc1 | 2.5% (inactive) | 3.1 | 5.2% (inactive) | -0.7% (inactive) | -7.9% (inactive) | -2.9% (inactive) | 6% (inactive) | 13.1% (inactive) | -2.7% (inactive)
CCN[C@@H]1C[C@H](N)[C@@H](OC2OC(CN)=CCC2N)[C@H](O)[C@H]1O[C@H]1OC[C@](C)(O)[C@H](NC)[C@H]1O (some centres not stated) | 1.3% (inactive) | 0 | 0.5% (inactive) | -7.4% (inactive) | 0.9% (inactive) | -0.5% (inactive) | -2.2% (inactive) | -1.7% (inactive) | 3.7% (inactive)
c1ccc2c(c1)CCc1ccccc1N2 | 0.8% (inactive) | 2.8 | 0.55% (inactive) | 8.3% (inactive) | -22.5% (inactive) | 2% (inactive) | -2.9% (inactive) | -16.7% (inactive) | -6.2% (inactive)
CC(=O)OCC(=O)Nc1cc(C#N)cc(NC(=O)COC(C)=O)c1Cl | -0.4% (inactive) | -1.4 | 4% (inactive) | -0.6% (inactive) | -12.8% (inactive) | 3.3% (inactive) | 0.9% (inactive) | -20.3% (inactive) | 1.6% (inactive)
CC(C)(C)CC(C)(C)c1ccc(O)c(-n2nc3ccccc3n2)c1 | 1.5% (inactive) | 1.1 | -1% (inactive) | 13.1% (inactive) | 23.9% (inactive) | -1.5% (inactive) | -8.9% (inactive) | 82.6% (active) | 22.1% (inactive)
c1ccc(OCc2ccc(CCCN3CCOCC3)cc2)cc1 | -1% (inactive) | 0.3 | 4.5% (inactive) | 32.1% (inactive) | 14% (inactive) | -0.1% (inactive) | 54.5% (active) | 34.7% (active) | 19.4% (inactive)
CCN(CC)CCSC(=O)C(c1ccccc1)c1ccccc1 | 7.2% (inactive) | 2.8 | 15.8% (inactive) | 6.7% (inactive) | 3.2% (inactive) | 9.6% (inactive) | 1% (inactive) | 5.1% (inactive) | 1.5% (inactive)
Cc1cc(O)cc2c1O[C@](C)(CCC[C@H](C)CCC[C@H](C)CCCC(C)C)CC2 | -1.3% (inactive) | -2 | 3.8% (inactive) | 12.5% (inactive) | 6.7% (inactive) | 0% (inactive) | 14.3% (inactive) | -12.8% (inactive) | -10.9% (inactive)
CCCc1ccc(OCC(=O)N2CCN(C(=O)COc3ccc(CCC)cc3OC)CC2)c(OC)c1 | 0.8% (inactive) | 2.5 | 2.6% (inactive) | -50.5% (inactive) | 43.5% (active) | 10.9% (inactive) | 48.2% (inactive) | 97.2% (active) | 101% (active)
Cc1ccc2c(Br)cc(Br)c(O)c2n1 | 43% (active) | 5.5 | 2.4% (inactive) | 91% (active) | 106% (active) | -1.3% (inactive) | 79.2% (active) | 90.3% (active) | 93.3% (active)
O=C(CN1CCN(Cc2ccc3c(c2)OCO3)CC1)N1c2ccccc2Sc2ccccc21 | 0.2% (inactive) | 2.2 | 7.5% (inactive) | 63.5% (active) | 7.5% (inactive) | 16.3% (inactive) | 67.4% (active) | 126% (active) | 76.8% (active)
Oc1cccc(O)c1O | 5% (inactive) | 2.5 | 2.5% (inactive) | 68.9% (active) | 24.9% (inactive) | -1% (inactive) | 45.7% (inactive) | 101% (active) | 17.2% (inactive)
CC(=O)O[C@@H]1CC2C3CCc4cc(OC(=O)c5ccccc5)ccc4C3CCC2(C)[C@H]1OC(C)=O (some centres not stated) | 0.7% (inactive) | 1.1 | 0.5% (inactive) | -39.7% (inactive) | 27.8% (inactive) | 2.1% (inactive) | 0.9% (inactive) | 47% (inactive) | -13.5% (inactive)

SMILES | nuclear beta-catenin stimulation ([1]; at 10 µM) | nuclear beta-catenin stimulation ([1]; stimulation, at 2 µM) [%] | insulin secretion stimulation [2] | viability decrease [3] | tube area decrease [4] | GLP1 secretion stimulation [5] | inhibition of viability [6] | viability decrease (inhibition) [7] | viability decrease (inhibition) [8]
CC1CC(=O)NN=C1c1ccc(NCC(C)(C)NCC(O)COc2cc(Cl)ccc2C#N)cc1 (configuration not stated) | -1.8% (inactive) | 1.1 | 31.3% (active) | -8% (inactive) | 11.2% (inactive) | 1% (inactive) | 23.2% (inactive) | 5.4% (inactive) | 15.4% (inactive)
Cc1cc(=O)oc2cc(O[C@@H]3SC[C@@H](O)[C@H](O)[C@H]3O)ccc12 | -0.2% (inactive) | -1.9 | 1.1% (inactive) | -1.3% (inactive) | 13.6% (inactive) | 3.6% (inactive) | -1.1% (inactive) | -15.9% (inactive) | 15.4% (inactive)
CO[C@@H]1[C@@H](O[C@@H]2O[C@H](C)[C@@H](O[C@H]3C[C@@](C)(O)[C@@H](O)[C@H](C)O3)[C@H](N(C)C)[C@H]2O)[C@@H](CC=O)C[C@@H](C)[C@@H](O[C@@H]2CC[C@H](N(C)C)[C@@H](C)O2)/C=C/C=C/C[C@@H](C)OC(=O)C[C@H]1OC(C)=O | -0.1% (inactive) | -1.2 | 3.3% (inactive) | 0.2% (inactive) | 3% (inactive) | 9.9% (inactive) | 23.2% (inactive) | 59.8% (active) | 18.7% (inactive)
CC[C@@]1(O)C(=O)OCc2c1cc1n(c2=O)Cc2c-1nc1ccccc1c2/C=N/OC(C)(C)C | 38.7% (active) | 59.7 | 2.9% (inactive) | -17.1% (active) | 59.9% (active) | 14.3% (inactive) | 35% (active) | 64.5% (active) | 76.5% (active)
O[C@@H]1CO[C@H]2[C@@H]1OC[C@@H]2O | 1% (inactive) | 1 | -2% (inactive) | 2.15% (inactive) | 16.5% (inactive) | 1.1% (inactive) | -9.1% (inactive) | 51.8% (active) | -4.4% (inactive)
N#CSCC(=O)O | 0.3% (inactive) | 1 | 0.5% (inactive) | -47.6% (inactive) | 2.4% (inactive) | -0.1% (inactive) | -4.8% (inactive) | -6.2% (inactive) | -5.4% (inactive)
CCC(=O)O[C@]1(C(=O)COC)[C@@H](C)C[C@H]2[C@@H]3CCC4=CC(=O)C=C[C@]4(C)C3(F)[C@@H](O)C[C@@]21C (some centres not stated) | 1.5% (inactive) | 0.5 | 1.1% (inactive) | -69.2% (inactive) | 6.6% (inactive) | -0.3% (inactive) | -4.8% (inactive) | 6% (inactive) | -2.9% (inactive)
NNc1nnc(NN)c2ccccc12 | 3.3% (inactive) | 1.4 | -1.8% (inactive) | -0.85% (inactive) | 40.1% (active) | -3.3% (inactive) | 22.6% (inactive) | 22.7% (inactive) | 6.6% (inactive)
COC(=O)C1=C(C)NC(C)=C(C(=O)OCC(C)=O)C1c1ccccc1[N+](=O)[O-] (configuration not stated) | 1.6% (inactive) | 1.2 | -0.3% (inactive) | 25.5% (inactive) | 7% (inactive) | -2.7% (inactive) | 39.1% (inactive) | 69.6% (active) | 28.3% (inactive)
Cc1onc(-c2c(F)cccc2Cl)c1C(=O)Cl | -0.1% (inactive) | 0.5 | 1.1% (inactive) | -3.1% (inactive) | -12.5% (inactive) | -1.4% (inactive) | 0.4% (inactive) | -2.6% (inactive) | 2.8% (inactive)
N#C/C(=C1\SCC(c2ccccc2Cl)S1)n1ccnc1 (configuration not stated) | 2% (inactive) | 2.6 | -2.4% (inactive) | 13.1% (inactive) | 21.9% (inactive) | 0.1% (inactive) | 21.7% (inactive) | 85.4% (active) | 35.2% (inactive)
O=C(O)c1c(O)c(-c2ccccc2)nc2ccccc12 | 0.5% (inactive) | -0.8 | 3% (inactive) | 66.1% (active) | 2.6% (inactive) | -0.1% (inactive) | 39.2% (inactive) | 107% (active) | 39% (inactive)
Oc1ccccc1-c1nnco1 | 0.3% (inactive) | -0.2 | 3.2% (inactive) | -2.4% (inactive) | -3.9% (inactive) | -0.1% (inactive) | 12.2% (inactive) | 22.1% (inactive) | -0.7% (inactive)
O=S(=O)(O)c1ccc(O)cc1 | 0.1% (inactive) | 2 | -2.6% (inactive) | -3.65% (inactive) | 5.3% (inactive) | -0.7% (inactive) | -4% (inactive) | 11.5% (inactive) | -5.95% (inactive)
CCCSS/C(CCO)=C(\C)N(C=O)Cc1cnc(C)nc1N | -1.4% (inactive) | -0.7 | 10.2% (inactive) | 33.3% (inactive) | 55.3% (active) | -4.8% (inactive) | 19.1% (inactive) | 45.4% (inactive) | 65.6% (active)
CCCCCCCCCCCCOCCOCCOCCOCCOCCOCCOCCOCCOCCO | 3.9% (inactive) | 1.9 | 0.8% (inactive) | 78.1% (active) | 47.8% (active) | 33.5% (active) | 96.8% (active) | 124% (active) | 104% (active)
